Results published in PubChem BioAssay (NCI).
Where “and” joins values, the source holds several entries; their conditions need not be identical. Identical values can stand only once. Compounds without any hit were thinned out: in the full panel of roughly 83,000, 20% have a hit.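 Note: values are percent growth. 100 is the growth of untreated cells, values between 100 and 0 indicate rising inhibition; between -100 and 0 indicates cell death.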 Calls of active or inactive are those of the source.

These compounds were tested on SK-MEL-5 melanoma (assay: NCI-60 one-dose screen, 48 h (100 = growth as untreated, 0 = no growth, -100 = all killed)). Conditions: 10 µM unless noted.
Experimental: Growth inhibition of the SK-MEL-5 human tumor cell line is measured as a screen for anti-cancer activity. Cells are grown in 96 well plates and exposed to the test compound for 48 hours. Compounds are tested at a single concentration, which is 10^-5 M for most compounds. The reported endpoint is percent growth (GI% or GIPRCNT), where numbers from 0 - 100% represent growth inhibition, and numbers from -100% - 0 represent cell death. For example, a value of 40 represents 60% growth inhibition. A value of 0 means no net growth occurred over the course of the experiment. A value of -40 indicates 40% of cells at the beginning of the experiment died by the end of the experiment. A value of -100 means all cells are dead at the end of the experiment.
NCI-60 Human Tumor Cell Lines Screen was performed using the standard one-dose NCI protocol, which is described in more detail at https://dtp.cancer.gov/discovery_development/nci-60/default.htm.
Compounds with GIPRCNT values below 10 were considered active. Activity score was based on GIPRCNT using the following formula: […]
Score is 0 for GIPRCNT values of 100 or above, 50 for GIPRCNT values of 0, and 100 for GIPRCNT values of -100.

Row | Compound | growth
1 | O=[N+]([O-])c1cccc(N=Cc2ccccc2)c1 | 104% (inactive)
2 | O=S(=O)(O)c1ccc2cc(O)ccc2c1 | 96.8% (inactive)
3 | O=C1C(=O)c2ccccc2C(O)=C1CC=C(Cl)Cl | 48.4% (inactive) and 48.1% (inactive)
4 | COC(=O)C(Cc1cn(C(C)=O)c2ccccc12)P(=O)(OC)OC (stereo not given) | 96.8% (inactive)
5 | CCC(C)NC(=O)c1ccccc1C (stereo not given) | 91% (inactive)
6 | O=[N+]([O-])c1ccc(N2CCN=N2)cc1 | 93.3% (inactive)
7 | CCOC(=O)c1ccc(C(=N)N)cc1 | 107% (inactive)
8 | CCOC(C)=N | 109% (inactive)
9 | COc1ccc(COC=O)cc1 | 104% (inactive)
10 | CC(=O)Nc1cscc1NC(C)=O | 99.3% (inactive)
11 | CCCCCCC(C)CC1=C(O)c2ccccc2C(=O)C1=O (stereo not given) | 11.9% (inactive)
12 | COc1ccc2nccc(Cl)c2c1 | 102% (inactive)
13 | N=C(N)N1CCc2ccccc2C1 | 102% (inactive) and 111% (inactive)
14 | COc1cc2c(cc1O)C(=O)CCCC2 | 102% (inactive)
15 | CCc1ccccc1-n1[nH]c(C)c(C=N)c1=O | 104% (inactive)
16 | CCCCC/C(C)=N\NC(N)=S | 90% (inactive)
17 | Cc1ccc(S(=O)(=O)n2ccnc2)cc1 | 99.9% (inactive)
18 | C#CCOC(=O)C(N)CS (stereo not given) | 104% (inactive)
19 | CCC/C(=N/NC(N)=O)c1ccco1 | 99.5% (inactive)
20 | O=[N+]([O-])c1ccc(NC2CCCCC2)nc1 | 112% (inactive) and 106% (inactive)

Row | Compound | growth
21 | CSc1nc(N)c(N)c(N)n1 | 101% (inactive)
22 | CC(=O)c1cc2ccccc2o1 | 101% (inactive)
23 | CCCCCCCCCCCCCCCCC(=O)O | 100% (inactive)
24 | O=c1[nH]nnc2cc(Cl)ccc12 | 100% (inactive)
25 | Cc1cc2nc3ccc(=[N+](C)C)cc-3sc2cc1N | -92.2% (active) and -90.1% (active)
26 | CC(=O)Oc1cc(C)c(OC(C)=O)c(C)c1C | 91.4% (inactive)
27 | CC(CN(C)C)CN1c2ccccc2Sc2ccccc21 (stereo not given) | 87.1% (inactive) and 74% (inactive) and 89.3% (inactive)
28 | S=c1nn[nH]n1C1CCCCC1 | 105% (inactive)
29 | Oc1ccc(O)c(-c2ccccc2)c1 | 42.9% (inactive)
30 | CC1CCC(=O)N1c1ccc(N)cc1 (stereo not given) | 98.9% (inactive)
31 | CCNCc1ccccc1 | 108% (inactive)
32 | O=C(Nc1ccccc1)OCC(CN1CCCCC1)OC(=O)Nc1ccccc1 (stereo not given) | 60.5% (inactive) and 93.7% (inactive)
33 | CCOc1ccc(/C=C\C(=O)O)cc1 | 108% (inactive)
34 | O=C(OCc1ccccc1)c1ccccc1 | 104% (inactive) and 101% (inactive)
35 | CN(C)c1ccc(C(=N)c2ccc(N(C)C)cc2)cc1 | 7.19% (active) and 22.7% (inactive)
36 | ON=C(C1CCCCC1)C1CCCCC1 | 108% (inactive)
37 | CCOP(=O)(OCC)/C(C#N)=C/c1c(C)[nH]c2ccccc12 | 91.3% (inactive)
38 | COc1cc(NCCCCCCCNC(C)C)c2nccc(C)c2c1 | 84.3% (inactive) and 64.8% (inactive)
39 | COC(=O)CCOc1ccccc1 | 95.5% (inactive)
40 | CCNC1=CC(=O)c2ncccc2C1=O | -98.3% (active)
